Data reported in PubChem BioAssay (NCATS).
Records with an inconclusive call do not appear. A call without a number means that no potency is given here. Active and inactive are the calls of the source. The call rests on the fitted dose curve; in most records, active means well fitted curve in the direction sought with a large enough effect; inconclusive means small, poorly fitted or top-dose-only effect, or another doubt; inactive means no such curve, though single readings can be large; an effect the other way counts as inactive or inconclusive.

What was measured:
[1] = target: Aldehyde dehydrogenase, mitochondrial (Homo sapiens) (UniProt P05091); test: qHTS for Inhibitors of the Aldehyde Dehydrogenase Family (ALDH2) Primary screen (AID 2061308); settings: ALDH2 enzyme inhibition qHTS, 1536-well; series mostly up to 56 µM; further: nearly all actives have a fitted effect of over 55% in size
[2] = target: Retinaldehyde dehydrogenase 3 (Homo sapiens) (UniProt P47895); test: qHTS for Inhibitors of the Aldehyde Dehydrogenase Family (ALDH1A3) Primary screen (AID 2061315); settings: ALDH inhibition qHTS; series mostly up to 56 µM

Compound	Potency [1]	Potency [2]
CC(Nc1ccc([S+](=O)([O-])Nc2nccs2)cc1)c1ccccc1 (stereo not drawn)	inactive	inactive
O=C(Nc1nc(-c2ccccc2)cs1)c1ccncc1NS(=O)(=O)c1ccc(F)cc1	inactive	inactive
C#CCCC(=O)Nc1sc2c(c1-c1nc3ccccc3s1)CCN(C(C)C)C2	inactive	inactive
COc1cccc(CNc2ccc(S(=O)(=O)Nc3cc(C)on3)cc2)c1O	inactive	inactive
CC(C)(C)NC(=O)N1CCC(C(=O)Nc2ccc([S+](=O)([O-])Nc3nccs3)cc2)CC1	inactive	inactive
O=C(CSc1nnc(-c2cccc([S+](=O)([O-])N3CCCC3)c2)n1-c1ccccc1)Nc1cccc(C(F)(F)F)c1	inactive	inactive
N#Cc1ccc(NC(=O)Nc2nnc(-c3ccncc3)s2)c(Cl)c1	inactive	inactive
Cc1c(P(=S)(c2ccccc2)c2ccccc2)c2ccccc2n1C(=O)NCc1ccc(F)cc1	inactive	inactive
CCOc1ccc(NC(=O)c2ccc(-c3nc4ccccc4[nH]3)cc2)cc1Cl	inactive	inactive
COc1ccccc1S(=O)(=O)Nc1ccc2c(c1)CN(C)C(=O)N2	inactive	inactive
Cn1c(=O)c2c(nc(OC3CCN(C(=O)C4CC4)CC3)n2CCC(C)(C)C)n(C)c1=O	inactive	inactive
COc1ccc(C2Nc3cccc(OC)c3C(=O)N2Cc2ccco2)cc1COc1c(C)cc(NC(C)=O)cc1C (stereo not drawn)	inactive	inactive
Cc1ccnc(NC(=S)N2CC3CN(c4ccc(Cl)cc4C(F)(F)F)CC3C2)c1 (stereo not drawn)	inactive	inactive
CC(C)(C)C1CCC(C(=O)Nc2ccc(S(=O)(=O)Nc3nccs3)cc2)CC1 (stereo not drawn)	inactive	inactive
Cc1ccc(-c2ccc(=O)n(CCNCCc3ccccc3)n2)cc1	inactive	inactive
CCc1nn2c(=O)cc(N3C(C)CNCC3C)nc2s1 (stereo not drawn)	inactive	inactive
O=C1CCCC2=C1[C@@]1(CCC(c3ccccc3)C1)N=C(Nc1nc3ccccc3o1)N2 (stereo partly drawn)	inactive	inactive
CN1CCN(Nc2nn3c(=O)c4ccccc4nc3s2)CC1	inactive	inactive
Cc1ccc(C(=O)Oc2ccc(-c3nc4ccccc4[nH]3)cc2)cc1Br	inactive	inactive
CC1(C)C[C@@H]2C[C@@](C)(CN2S(=O)(=O)c2ccc(C(=O)Nc3ccc(Cl)c(S(=O)(=O)N4CCOCC4)c3)cc2)C1	inactive	inactive

Compound	Potency [1]	Potency [2]
Cn1nnnc1Sc1ncnc2scc(-c3cccc(Cl)c3)c12	inactive	inactive
O=c1c2ccc(C(F)(F)F)cc2nc2sc(Nc3ccc4c(c3)CCC4)nn12	inactive	inactive
CCCn1c(-c2ccc(F)cc2)nc2c(NCC(C)(C)CN(C)C)nc(C)nc21	inactive	inactive
CCC(C)C(=O)Oc1cc(C)ccc1C1(COC(=O)C(C)C)CO1 (stereo not drawn)	inactive	inactive
CC(=O)Nc1sc2c(c1-c1cccc3c1sc1ccccc13)CCNC2	inactive	inactive
Cc1cc(N[S+](=O)([O-])c2ccc(NC(=O)Cc3ccc4c(c3)CCO4)cc2)no1	inactive	inactive
COc1cc(-c2nc(Nc3ccc(F)c(F)c3)c3ccccc3n2)c(F)cn1	inactive	inactive
Cc1nc(NCc2ccccc2)c2nc(-c3ccccc3)n(C3CCN(Cc4ccccc4)C3)c2n1 (stereo not drawn)	inactive	inactive
CC(=O)Nc1sc2c(c1-c1ccc3c(c1)OCO3)CCNC2	inactive	inactive
O=S(=O)(NCc1ccccc1)c1ccc(O)c2ncccc12	inactive	inactive
CCOc1ccc(CCNC(=O)c2cc3ccccc3n2Cc2ccc(Cl)c(F)c2)cc1OCC	inactive	inactive
Cc1ccc(-c2ccnn(CC(=O)N(C)C(C)c3ccco3)c2=O)cc1 (stereo not drawn)	inactive	inactive
CC(C)c1cccc(C(C)C)c1NC(=O)Nc1ccc(Sc2ccc([N+](=O)[O-])cc2)cc1	inactive	inactive
CCOc1ccccc1OCCNC(C)Cc1ccc(OC)c(S(N)(=O)=O)c1 (stereo not drawn)	inactive	inactive
CNC(=O)c1cnn2c(C)cc(C)nc12	inactive	inactive
O=C(Nc1ccc(S(=O)(=O)Nc2nccs2)cc1)C1CC(OCc2ccccc2)C1 (stereo not drawn)	inactive	inactive
Cc1cc2c(s1)c1cnn(Cc3cc(Cl)ccc3F)c(=O)c1n2C	inactive	inactive
Cc1ccc(C(=O)Nc2nnc(-c3ccco3)o2)cc1	inactive	inactive
Cc1ccnc(NC(=S)N2CCCN(c3cccc(C(F)(F)F)c3)CC2)c1	inactive	inactive
